TEAD-YAP block: TEAD-YAP interaction inhibition, primary screen, TEAD-YAP interaction inhibitor project, luminescence, HEK-TIYL cells; TEAD-Gal4/YAP UAS-luciferase luminescence; inhibition, % at 9.12 µM; 1.4% of 640,000 active; AID 1259422, 2018; in the data active = inhibition above about 32%
MITF inh: MITF inhibitors, primary screen, biochemical, AlphaScreen, human | Microphthalmia-associated transcription factor (Homo sapiens), O75030 | AlphaScreen MITF homodimerization, bead proximity signal | inhibition, % at 2.6 µM | 0.91% of 650,000 active; in the data active = inhibition above about 50%
GPR151 activ: activators of human GPR151, primary screen, cell-based, PathHunter beta-arrestin, luminescence; G-protein coupled receptor 151 (Homo sapiens), Q8TDV0; PathHunter beta-arrestin GPR151 cells; activation, % at 11.2 µM; 1% of 650,000 active; in the data active = activation above about 4.9%
FBW7 activator: FBW7 E3 ligase activators, primary screen, biochemical, AlphaScreen, human | normalized activity (activation), % at 26.1 µM | 0.13% of 650,000 active | AlphaScreen FBW7–phospho-cyclin E peptide binding, activator screen; in the data active = normalized activity above about 1.9%;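 also: purified mutant Fbw7 with reduced substrate affinity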
Target sequence (Q969H0 whole entry, looked up): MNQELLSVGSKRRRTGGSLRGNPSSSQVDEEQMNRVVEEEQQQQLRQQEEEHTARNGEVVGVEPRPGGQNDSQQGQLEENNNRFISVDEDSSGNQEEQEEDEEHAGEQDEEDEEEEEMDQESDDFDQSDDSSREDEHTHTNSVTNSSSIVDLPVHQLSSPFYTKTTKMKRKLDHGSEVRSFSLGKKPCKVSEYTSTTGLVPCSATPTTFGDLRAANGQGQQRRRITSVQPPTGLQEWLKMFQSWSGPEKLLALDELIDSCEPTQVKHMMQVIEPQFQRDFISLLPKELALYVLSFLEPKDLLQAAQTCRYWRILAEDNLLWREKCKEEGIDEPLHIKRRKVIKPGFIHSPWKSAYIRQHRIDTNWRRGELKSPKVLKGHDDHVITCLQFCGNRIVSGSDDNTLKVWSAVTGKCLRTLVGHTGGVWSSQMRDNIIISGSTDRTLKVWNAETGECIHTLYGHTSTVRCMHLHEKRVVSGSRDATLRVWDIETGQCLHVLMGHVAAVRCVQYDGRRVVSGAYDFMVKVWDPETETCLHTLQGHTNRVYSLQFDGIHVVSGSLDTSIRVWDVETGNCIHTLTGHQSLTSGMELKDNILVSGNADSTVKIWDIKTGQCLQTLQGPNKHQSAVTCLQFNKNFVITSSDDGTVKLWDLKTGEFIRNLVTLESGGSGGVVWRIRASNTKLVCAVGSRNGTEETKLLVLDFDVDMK
GPR151 conf act: GPR151 activators, triplicate retest, confirmation, cell-based, PathHunter beta-arrestin, luminescence. shares compounds with GPR151 activ. GPR151 PathHunter beta-arrestin cells, 90 min; % of EA-reagent control over plate median. activation, % at 11.2 µM. 6,700 tested, under 10 active. AID 1508609, 2020;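 active = mean percent activation across replicates above the confirmation screen cutoff of 4.91%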
GPR119 ag: GPR119 activators in beta-arrestin cells, counter-screen for GPR151 activator project, cell-based, PathHunter beta-arrestin, luminescence, triplicate; shares compounds with GPR151 activ; 90 min; 0 = compound-well median, 100 = enzyme-acceptor control; activation, % at 11.2 µM; 0.3% of 6,700 active; AID 1508611, 2020;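 active = mean percent activation in the counterscreen above 29.09%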;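 also: counterscreen on off-target GPR119 to flag nonselective hits from the GPR151 activator screen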
A number is an active result; ! = not confirmed by another sample. In the library only some 3.5% were active in any assay of this set; here they are far more common.

How did COc1cccc(CN2CCNC(=O)C2CC(=O)N(C)Cc2nc(C)cs2)c1OC (stereo unspecified) do in these assays?
TEAD-YAP block: inactive; MITF inh: inactive; GPR151 activ: 5.7; FBW7 activator: inactive; GPR151 conf act: inactive; GPR119 ag: inactive

How did CC(C)c1ccc(N2C(=O)NC(=O)/C(=C/c3ccccc3O)C2=O)cc1 do in these assays?
TEAD-YAP block: inactive; MITF inh: inactive; GPR151 activ: 12; FBW7 activator: inactive; GPR151 conf act: inactive; GPR119 ag: inactive

What do the screens show for `COc1cc(Nc2nc(Nc3ccc4c(c3)OCO4)c3ncn(Cc4ccc(C(F)(F)F)cc4)c3n2)cc(OC)c1OC`?
TEAD-YAP block: inactive; MITF inh: inactive; GPR151 activ: 5.5; FBW7 activator: inactive; GPR151 conf act: inactive; GPR119 ag: inactive

How did O=C(NCCO)c1cccc(-c2cnc3c(Nc4cccc(C(F)(F)F)c4)nccn23)c1 do in these assays?
TEAD-YAP block: inactive; MITF inh: inactive; GPR151 activ: inactive; FBW7 activator: inactive

Results for COc1ccc(S(=O)(=O)/N=C2/NC(=O)/C(=C\c3ccco3)S2)cc1 ?
TEAD-YAP block: inactive; MITF inh: inactive; GPR151 activ: 7.4; FBW7 activator: inactive; GPR151 conf act: inactive; GPR119 ag: inactive

What do the screens show for `CN1CCN(C(=O)C2CCN(Cc3cnn(-c4ccccc4)c3-n3cccc3)CC2)CC1`?
TEAD-YAP block: inactive; MITF inh: inactive; GPR151 activ: inactive; FBW7 activator: inactive

Results for COc1ccc(NC(=O)c2sc3nc(C)nc(N(C)c4ccc(C(C)C)cc4)c3c2C)c(OC)c1 ?
TEAD-YAP block: inactive; MITF inh: inactive; GPR151 activ: inactive; FBW7 activator: inactive

How did CCCCOC(C)n1cc(Cl)c(=O)[nH]c1=O (stereo unspecified) do in these assays?
TEAD-YAP block: inactive; MITF inh: inactive; GPR151 activ: 5.1; FBW7 activator: inactive; GPR151 conf act: inactive; GPR119 ag: inactive

How did CSCCNCc1c(C(=O)N2CCCCC2)nc2c(C)cccn12 do in these assays?
TEAD-YAP block: inactive; MITF inh: inactive; GPR151 activ: 9.0; FBW7 activator: inactive; GPR151 conf act: inactive; GPR119 ag: inactive

Results for CC(=O)Nc1cnc2cnc(-c3ccc(C(C)C)cc3)cn12 ?
TEAD-YAP block: inactive; MITF inh: inactive; GPR151 activ: 5.2; FBW7 activator: inactive; GPR151 conf act: inactive; GPR119 ag: inactive

What do the screens show for `Cn1c(SCC(=O)NCc2cccs2)nnc1-c1cccs1`?
TEAD-YAP block: inactive; MITF inh: inactive; GPR151 activ: inactive; FBW7 activator: inactive

What do the screens show for `O=C(NCc1nc2ccccc2[nH]1)c1ccnc(N2CCOCC2)c1`?
TEAD-YAP block: inactive; MITF inh: inactive; GPR151 activ: inactive; FBW7 activator: inactive

How did CCOC(=O)CCc1c(C)nc2nc(CNC(=O)c3ccccc3)nn2c1C do in these assays?
TEAD-YAP block: inactive; MITF inh: inactive; GPR151 activ: 5.2; FBW7 activator: inactive; GPR151 conf act: inactive; GPR119 ag: inactive

What do the screens show for `Cc1nc(SC2CCCCC2=O)c(C#N)c(-c2cccs2)c1C(=O)Nc1ccccc1` (stereo unspecified)?
TEAD-YAP block: inactive; MITF inh: inactive; GPR151 activ: 5.1; FBW7 activator: inactive; GPR151 conf act: inactive; GPR119 ag: inactive

How did Cc1sc2nc(NC(=O)CCl)sc2c1C do in these assays?
TEAD-YAP block: inactive; MITF inh: inactive; GPR151 activ: inactive; FBW7 activator: inactive

Results for CCOc1ccc(-n2cc(C(=O)Nc3ccc4c(c3)OCCO4)c3cc(OC)c(OC)cc3c2=O)cc1 ?
TEAD-YAP block: inactive; MITF inh: inactive; GPR151 activ: inactive; FBW7 activator: inactive

How did CCc1cc2c(SCC(=O)c3cccs3)ncnc2s1 do in these assays?
TEAD-YAP block: inactive; MITF inh: inactive; GPR151 activ: 5.1; FBW7 activator: inactive; GPR151 conf act: inactive; GPR119 ag: inactive

What do the screens show for `CS(=O)(=O)N(CC(=O)O)c1cc(C(F)(F)F)ccc1Cl`?
TEAD-YAP block: inactive; MITF inh: inactive; GPR151 activ: 6.3; FBW7 activator: inactive; GPR151 conf act: inactive; GPR119 ag: inactive

What do the screens show for `CN1CCOCCOCCOCCOCCOCC1`?
TEAD-YAP block: inactive; MITF inh: inactive; GPR151 activ: 6.3; FBW7 activator: inactive; GPR151 conf act: inactive; GPR119 ag: inactive

Results for O=C1CSC(=S)N1c1ccc(F)cc1 ?
TEAD-YAP block: inactive; MITF inh: inactive; GPR151 activ: inactive; FBW7 activator: inactive

How did C[C@@H]1CN(Cc2nc(-c3ccccn3)no2)C[C@H](C)O1 do in these assays?
TEAD-YAP block: inactive; MITF inh: inactive; GPR151 activ: inactive; FBW7 activator: inactive

Results for CN(Cc1ccc(OCC(O)CN2CCc3ccccc3C2)cc1)Cc1nccs1 (stereo unspecified) ?
TEAD-YAP block: inactive; MITF inh: inactive; GPR151 activ: 5.6; FBW7 activator: inactive; GPR151 conf act: inactive; GPR119 ag: inactive

Results for CCOC(=O)CSc1nc2c(cc1C#N)CCCCC2 ?
TEAD-YAP block: inactive; MITF inh: inactive; GPR151 activ: inactive; FBW7 activator: inactive

What do the screens show for `Cn1c(=O)c2c(nc(Cl)n2Cc2ccc([N+](=O)[O-])cc2)n(C)c1=O`?
TEAD-YAP block: inactive; MITF inh: inactive; GPR151 activ: inactive; FBW7 activator: inactive

What do the screens show for `Nc1ccc(-c2nc3cc([N+](=O)[O-])ccc3o2)cc1`?
TEAD-YAP block: inactive; MITF inh: inactive; GPR151 activ: inactive; FBW7 activator: inactive

How did CC1CN(C(=O)CCC(=O)N2CCOCC2)c2ccccc2O1 (stereo unspecified) do in these assays?
TEAD-YAP block: inactive; MITF inh: inactive; GPR151 activ: 8.3; FBW7 activator: inactive; GPR151 conf act: inactive; GPR119 ag: inactive

Results for Cc1cc(=O)n2nc(N3CCCC(C(=O)N4CCN(c5ccccc5)CC4)C3)sc2n1 (stereo unspecified) ?
TEAD-YAP block: inactive; MITF inh: inactive; GPR151 activ: inactive; FBW7 activator: inactive

What do the screens show for `Cc1cc(I)ccc1NCC(=O)N/N=C/c1ccco1`?
TEAD-YAP block: inactive; MITF inh: inactive; GPR151 activ: inactive; FBW7 activator: inactive

How did CCOC(=O)C1=C(C)NC2=C(C(=O)C(C(=O)OC)C(C)C2)C1c1ccccc1OC(C)C (stereo unspecified) do in these assays?
TEAD-YAP block: inactive; MITF inh: inactive; GPR151 activ: 5.2!; FBW7 activator: inactive; GPR151 conf act: inactive; GPR119 ag: inactive

What do the screens show for `CN(C(=O)C1CCCCC1)c1nnc(-c2ccncc2)s1`?
TEAD-YAP block: inactive; MITF inh: inactive; GPR151 activ: inactive; FBW7 activator: inactive

Results for COc1ccc(CN2CCN(C3CCCC3)CC2)cc1OC ?
TEAD-YAP block: inactive; MITF inh: inactive; GPR151 activ: inactive; FBW7 activator: inactive

High-throughput results deposited in PubChem by The Scripps Research Institute Molecular Screening Center.
